Assay [1] is described as follows: CCTE_Harrill_HTTr_Viability_MCF7: CCTE's 6-hour Cell Viability Assessment for the High-Throughput Transcriptomics (HTTr) Platform, in MCF-7 cells cultured in DMEM + 10% fetal bovine serum, Harrill Lab (AID 2284010). In a few lines:
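Eight-point concentration series, six-hour exposure. Propidium iodide exclusion imaged to assess membrane integrity as a cytotoxicity readout; bidirectional fitting was done with DMSO as negative control and activity baseline.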

Assay [2] is described as follows: CCTE_Harrill_HTTr_CellCount_MCF7: CCTE's Cell Proliferation Assessment for the High-Throughput Transcriptomics (HTTr) Platform, Harrill Lab (AID 2284012; active = hit-call score of the fitted dose curve at least 0.9, where 1 is the maximum;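 note: intended direction is loss of nuclei count meaning fewer cells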). In a few lines: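 For this full-screen endpoint, MCF-7 cultures received eight compound dilutions for six hours. Well nuclei counts from Hoechst imaging were analyzed relative to DMSO.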
Assay [3] is described as follows: CCTE_Harrill_HTTr_Apoptosis_MCF7: CCTE's 6-hour Apoptosis Assessment for the High-Throughput Transcriptomics (HTTr) Platform, in MCF-7 cells cultured in DMEM + 10% fetal bovine serum, Harrill Lab (AID 2284011). Summed up: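 Read-out: CellEvent Caspase 3/7 Green signal by high content imaging, gain-of-signal indicating apoptosis. MCF-7 cells, DMEM + 10% FBS, eight-point dilution series, 6 h exposure. Curves fitted bidirectionally relative to DMSO negative control.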

Results filed as inconclusive are left out. The source made the active and inactive calls. Rule for the calls, unless noted: active = hit-call score of the fitted dose curve at least 0.9, where 1 is the maximum; inactive = score below 0.9.

In the case of `Cc1ccc(C=O)cc1`, the result in assay [1] and in assay [2] was inactive.

For the compound `CC(C)(Oc1ccc(CCNC(=O)c2ccc(Cl)cc2)cc1)C(=O)O`, the outcome in assay [1], in assay [3] and in assay [2] was inactive.

For `CC(C)=CCCC(C)=CCCC(C)=CCO`, the outcome in assay [1], in assay [3] and in assay [2] was inactive.

As to `CN1[C@@H]2CC(OC(=O)[C@H](CO)c3ccccc3)C[C@H]1[C@@H]1O[C@@H]12` (stereo not given in full), the outcome in assay [1], in assay [3] and in assay [2] was inactive.

With `CCCCCC(CO)CCC` (stereo not given), the outcome in assay [1] and in assay [2] was inactive.

Turning to `Cc1ccc(C=O)s1`, the outcome in assay [1], in assay [3] and in assay [2] was inactive.

What is called AC50 is the concentration giving half of the maximal activity seen. As to `CNCCCC12CCC(c3ccccc31)c1ccccc12`, the AC50 in assay [1] is 47.3 µM (active). The result in assay [3] and in assay [2] was inactive.

With `CC(C)[C@H]1CC[C@@H](C)CC1=O`, the outcome in assay [1] and in assay [2] was inactive.

For `O=C(O)c1cn(C2CC2)c2cc(N3CCNCC3)c(F)cc2c1=O`, the result in assay [1] and in assay [2] was inactive.

Turning to `Clc1ccc2c(c1)C(N1CCNCC1)=Nc1ccccc1O2`, the result in assay [1], in assay [3] and in assay [2] was inactive.

Turning to `O=C(O)Cc1cccc2ccccc12`, the outcome in assay [1], in assay [3] and in assay [2] was inactive.

`NCCCCCCN`: the result in assay [1], in assay [3] and in assay [2] was inactive.

In the case of `CCCCCCCCCC=O`, the outcome in assay [1], in assay [3] and in assay [2] was inactive.

Regarding `CCC(C)CCCC(C)(C)O` (stereo not given), the outcome in assay [1] and in assay [2] was inactive.

Take `NC(=O)NC1NC(=O)NC1=O` (stereo not given): the result in assay [1] and in assay [2] was inactive.

As to `Clc1ccc(Cl)c(Cl)c1Cl`, the outcome in assay [1], in assay [3] and in assay [2] was inactive.

On to `O=C1C(c2[nH]c3ccc(S(=O)(=O)O)cc3c2O)=Nc2ccc(S(=O)(=O)O)cc21`, for which the outcome in assay [1], in assay [3] and in assay [2] was inactive.

Regarding `CC1CCC2CC1C2(C)C` (stereo not given), the result in assay [1], in assay [3] and in assay [2] was inactive.

`CC(=O)OCCOC(C)=O`: the outcome in assay [1] and in assay [2] was inactive.
